The supplement of paper PMC11732987, “Enantioselective OTUD7B fragment discovery through chemoproteomics screening and high-throughput optimisation” (Communications Chemistry, 2025)

Assays:
Assay in all cases: log2 ratio of Biotin-Ahx-Ub-VS probe labelling (fragment/DMSO); higher = less target engagement (more negative = stronger competition), active = hit call of the paper (q ≤ 0.05, log2 ratio ≤ -1)
Settings in all cases: compound concentration: 200 uM; treatment time: 3 h
[1] = molecular target: USP34 (UniProt Q70CQ2)
Outline: (§1)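 Each value is an average log2 ratio of fragment to vehicle, tested by unpaired t-test. The underlying Spectronaut label-free quantities were global-median-normalised, and only proteins with ≥2 unique peptides were included. Triplicate HEK293T lysate samples (495 µg) were exposed to fragment at 200 µM or vehicle for 3 h, then to Biotin-Ahx-Ub-VS at 0.5 µM final for 1 h, before NeutrAvidin enrichment of labelled DUBs, LysC and trypsin digestion, and diaPASEF LC-MS/MS.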

[2] = molecular target: T1, USP36 (UniProt Q9P275)
T1 sequence (whole entry): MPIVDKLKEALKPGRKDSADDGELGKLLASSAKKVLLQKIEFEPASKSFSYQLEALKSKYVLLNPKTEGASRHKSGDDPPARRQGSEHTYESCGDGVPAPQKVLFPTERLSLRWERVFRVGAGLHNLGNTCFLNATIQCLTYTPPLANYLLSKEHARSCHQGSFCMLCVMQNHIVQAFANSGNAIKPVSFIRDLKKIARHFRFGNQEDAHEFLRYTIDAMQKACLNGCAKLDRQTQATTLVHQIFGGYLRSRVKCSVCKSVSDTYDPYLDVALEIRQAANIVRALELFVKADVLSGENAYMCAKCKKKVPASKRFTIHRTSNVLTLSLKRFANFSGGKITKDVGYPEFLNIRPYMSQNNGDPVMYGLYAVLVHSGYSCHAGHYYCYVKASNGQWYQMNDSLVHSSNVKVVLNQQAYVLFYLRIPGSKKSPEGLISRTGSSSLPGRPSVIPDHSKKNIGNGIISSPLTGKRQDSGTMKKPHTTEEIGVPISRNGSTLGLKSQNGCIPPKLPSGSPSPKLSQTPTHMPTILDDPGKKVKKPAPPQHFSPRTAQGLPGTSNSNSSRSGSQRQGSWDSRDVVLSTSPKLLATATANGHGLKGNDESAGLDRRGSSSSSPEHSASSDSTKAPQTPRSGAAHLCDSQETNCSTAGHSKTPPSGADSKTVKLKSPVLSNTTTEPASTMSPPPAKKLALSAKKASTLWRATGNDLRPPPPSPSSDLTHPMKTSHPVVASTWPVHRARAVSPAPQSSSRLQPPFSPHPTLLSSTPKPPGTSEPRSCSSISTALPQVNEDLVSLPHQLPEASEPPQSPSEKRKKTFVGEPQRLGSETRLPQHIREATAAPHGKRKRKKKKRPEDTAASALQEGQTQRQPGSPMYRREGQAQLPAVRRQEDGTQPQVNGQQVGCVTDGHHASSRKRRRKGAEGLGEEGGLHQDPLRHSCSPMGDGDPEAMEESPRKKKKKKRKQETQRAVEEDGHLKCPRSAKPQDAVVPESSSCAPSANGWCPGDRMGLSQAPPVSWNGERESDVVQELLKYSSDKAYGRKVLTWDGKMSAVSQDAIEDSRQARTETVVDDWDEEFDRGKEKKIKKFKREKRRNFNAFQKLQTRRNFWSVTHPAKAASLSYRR
Outline: as §1

[3] = molecular target: T2, USP38 (UniProt Q8NB14)
T2 sequence (whole entry): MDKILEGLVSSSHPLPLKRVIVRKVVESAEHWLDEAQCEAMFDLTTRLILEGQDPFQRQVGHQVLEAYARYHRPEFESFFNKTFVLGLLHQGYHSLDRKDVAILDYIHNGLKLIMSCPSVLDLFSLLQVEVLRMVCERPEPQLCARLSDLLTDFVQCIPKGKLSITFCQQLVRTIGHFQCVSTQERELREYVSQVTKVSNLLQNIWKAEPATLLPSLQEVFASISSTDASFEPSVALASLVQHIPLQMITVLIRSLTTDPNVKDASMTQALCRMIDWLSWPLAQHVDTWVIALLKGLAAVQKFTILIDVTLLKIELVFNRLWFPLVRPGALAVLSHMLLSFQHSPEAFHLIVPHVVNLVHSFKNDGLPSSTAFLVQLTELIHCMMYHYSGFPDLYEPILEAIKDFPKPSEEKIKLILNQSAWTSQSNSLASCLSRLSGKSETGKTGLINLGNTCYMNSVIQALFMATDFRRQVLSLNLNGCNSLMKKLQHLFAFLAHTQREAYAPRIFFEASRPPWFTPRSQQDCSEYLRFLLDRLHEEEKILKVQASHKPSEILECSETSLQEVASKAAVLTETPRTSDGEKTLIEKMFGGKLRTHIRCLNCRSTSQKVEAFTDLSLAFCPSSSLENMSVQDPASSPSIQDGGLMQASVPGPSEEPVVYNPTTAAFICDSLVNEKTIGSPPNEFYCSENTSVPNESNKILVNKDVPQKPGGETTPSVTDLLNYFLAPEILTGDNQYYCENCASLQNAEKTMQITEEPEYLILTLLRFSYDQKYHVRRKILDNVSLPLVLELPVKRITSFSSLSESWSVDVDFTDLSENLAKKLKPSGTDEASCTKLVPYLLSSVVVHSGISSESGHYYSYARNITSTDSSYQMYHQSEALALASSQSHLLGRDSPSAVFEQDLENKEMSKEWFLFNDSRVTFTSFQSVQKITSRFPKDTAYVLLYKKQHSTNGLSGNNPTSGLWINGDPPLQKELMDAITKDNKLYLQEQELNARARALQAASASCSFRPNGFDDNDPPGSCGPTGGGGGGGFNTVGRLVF
Outline: as §1

[4] = molecular target: T3, USP39 (UniProt Q53GS9)
T3 sequence (whole entry): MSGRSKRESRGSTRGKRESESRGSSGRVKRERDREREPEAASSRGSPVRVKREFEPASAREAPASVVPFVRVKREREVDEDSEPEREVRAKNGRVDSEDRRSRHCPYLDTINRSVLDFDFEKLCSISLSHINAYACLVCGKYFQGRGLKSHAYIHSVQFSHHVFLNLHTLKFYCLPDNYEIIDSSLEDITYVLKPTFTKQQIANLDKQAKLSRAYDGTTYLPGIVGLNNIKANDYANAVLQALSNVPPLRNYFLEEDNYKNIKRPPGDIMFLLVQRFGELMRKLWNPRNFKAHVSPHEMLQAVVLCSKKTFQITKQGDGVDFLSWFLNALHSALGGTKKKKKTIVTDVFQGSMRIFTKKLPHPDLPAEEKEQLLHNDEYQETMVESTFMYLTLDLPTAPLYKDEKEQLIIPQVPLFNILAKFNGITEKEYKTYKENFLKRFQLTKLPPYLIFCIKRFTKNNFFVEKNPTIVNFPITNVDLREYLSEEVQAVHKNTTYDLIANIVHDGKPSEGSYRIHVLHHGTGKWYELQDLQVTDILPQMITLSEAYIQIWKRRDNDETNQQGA
Outline: as §1

[5] = molecular target: T4, USP4 (UniProt Q13107)
T4 sequence (whole entry): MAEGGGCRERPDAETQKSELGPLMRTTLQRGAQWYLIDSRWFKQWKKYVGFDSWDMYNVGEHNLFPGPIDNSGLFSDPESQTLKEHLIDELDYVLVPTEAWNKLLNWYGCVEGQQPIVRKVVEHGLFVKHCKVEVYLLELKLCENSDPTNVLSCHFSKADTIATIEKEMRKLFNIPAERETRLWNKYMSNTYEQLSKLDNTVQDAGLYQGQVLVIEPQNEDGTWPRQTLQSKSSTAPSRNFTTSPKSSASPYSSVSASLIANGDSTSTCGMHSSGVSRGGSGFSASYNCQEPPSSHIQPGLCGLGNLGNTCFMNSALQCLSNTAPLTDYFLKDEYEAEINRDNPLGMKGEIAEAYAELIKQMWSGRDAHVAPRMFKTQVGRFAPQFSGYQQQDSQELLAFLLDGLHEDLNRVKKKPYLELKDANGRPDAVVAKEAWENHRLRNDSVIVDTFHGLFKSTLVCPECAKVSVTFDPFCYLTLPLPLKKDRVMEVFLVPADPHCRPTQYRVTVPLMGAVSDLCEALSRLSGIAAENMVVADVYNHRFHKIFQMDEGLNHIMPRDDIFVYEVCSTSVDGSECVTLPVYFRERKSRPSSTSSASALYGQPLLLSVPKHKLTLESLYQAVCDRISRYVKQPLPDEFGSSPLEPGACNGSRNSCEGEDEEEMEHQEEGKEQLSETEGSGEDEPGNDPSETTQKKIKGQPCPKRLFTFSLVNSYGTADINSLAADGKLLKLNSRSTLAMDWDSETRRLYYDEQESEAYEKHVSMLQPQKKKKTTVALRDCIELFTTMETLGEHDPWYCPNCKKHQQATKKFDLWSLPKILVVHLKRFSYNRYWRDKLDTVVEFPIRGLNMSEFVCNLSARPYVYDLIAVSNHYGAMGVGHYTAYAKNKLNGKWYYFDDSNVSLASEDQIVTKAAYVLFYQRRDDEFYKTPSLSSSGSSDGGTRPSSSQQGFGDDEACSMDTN
Outline: as §1

Measured: log2 ratio of Biotin-Ahx-Ub-VS probe labelling

USP34, sequence (Q70CQ2 whole entry, the tested form may be a part): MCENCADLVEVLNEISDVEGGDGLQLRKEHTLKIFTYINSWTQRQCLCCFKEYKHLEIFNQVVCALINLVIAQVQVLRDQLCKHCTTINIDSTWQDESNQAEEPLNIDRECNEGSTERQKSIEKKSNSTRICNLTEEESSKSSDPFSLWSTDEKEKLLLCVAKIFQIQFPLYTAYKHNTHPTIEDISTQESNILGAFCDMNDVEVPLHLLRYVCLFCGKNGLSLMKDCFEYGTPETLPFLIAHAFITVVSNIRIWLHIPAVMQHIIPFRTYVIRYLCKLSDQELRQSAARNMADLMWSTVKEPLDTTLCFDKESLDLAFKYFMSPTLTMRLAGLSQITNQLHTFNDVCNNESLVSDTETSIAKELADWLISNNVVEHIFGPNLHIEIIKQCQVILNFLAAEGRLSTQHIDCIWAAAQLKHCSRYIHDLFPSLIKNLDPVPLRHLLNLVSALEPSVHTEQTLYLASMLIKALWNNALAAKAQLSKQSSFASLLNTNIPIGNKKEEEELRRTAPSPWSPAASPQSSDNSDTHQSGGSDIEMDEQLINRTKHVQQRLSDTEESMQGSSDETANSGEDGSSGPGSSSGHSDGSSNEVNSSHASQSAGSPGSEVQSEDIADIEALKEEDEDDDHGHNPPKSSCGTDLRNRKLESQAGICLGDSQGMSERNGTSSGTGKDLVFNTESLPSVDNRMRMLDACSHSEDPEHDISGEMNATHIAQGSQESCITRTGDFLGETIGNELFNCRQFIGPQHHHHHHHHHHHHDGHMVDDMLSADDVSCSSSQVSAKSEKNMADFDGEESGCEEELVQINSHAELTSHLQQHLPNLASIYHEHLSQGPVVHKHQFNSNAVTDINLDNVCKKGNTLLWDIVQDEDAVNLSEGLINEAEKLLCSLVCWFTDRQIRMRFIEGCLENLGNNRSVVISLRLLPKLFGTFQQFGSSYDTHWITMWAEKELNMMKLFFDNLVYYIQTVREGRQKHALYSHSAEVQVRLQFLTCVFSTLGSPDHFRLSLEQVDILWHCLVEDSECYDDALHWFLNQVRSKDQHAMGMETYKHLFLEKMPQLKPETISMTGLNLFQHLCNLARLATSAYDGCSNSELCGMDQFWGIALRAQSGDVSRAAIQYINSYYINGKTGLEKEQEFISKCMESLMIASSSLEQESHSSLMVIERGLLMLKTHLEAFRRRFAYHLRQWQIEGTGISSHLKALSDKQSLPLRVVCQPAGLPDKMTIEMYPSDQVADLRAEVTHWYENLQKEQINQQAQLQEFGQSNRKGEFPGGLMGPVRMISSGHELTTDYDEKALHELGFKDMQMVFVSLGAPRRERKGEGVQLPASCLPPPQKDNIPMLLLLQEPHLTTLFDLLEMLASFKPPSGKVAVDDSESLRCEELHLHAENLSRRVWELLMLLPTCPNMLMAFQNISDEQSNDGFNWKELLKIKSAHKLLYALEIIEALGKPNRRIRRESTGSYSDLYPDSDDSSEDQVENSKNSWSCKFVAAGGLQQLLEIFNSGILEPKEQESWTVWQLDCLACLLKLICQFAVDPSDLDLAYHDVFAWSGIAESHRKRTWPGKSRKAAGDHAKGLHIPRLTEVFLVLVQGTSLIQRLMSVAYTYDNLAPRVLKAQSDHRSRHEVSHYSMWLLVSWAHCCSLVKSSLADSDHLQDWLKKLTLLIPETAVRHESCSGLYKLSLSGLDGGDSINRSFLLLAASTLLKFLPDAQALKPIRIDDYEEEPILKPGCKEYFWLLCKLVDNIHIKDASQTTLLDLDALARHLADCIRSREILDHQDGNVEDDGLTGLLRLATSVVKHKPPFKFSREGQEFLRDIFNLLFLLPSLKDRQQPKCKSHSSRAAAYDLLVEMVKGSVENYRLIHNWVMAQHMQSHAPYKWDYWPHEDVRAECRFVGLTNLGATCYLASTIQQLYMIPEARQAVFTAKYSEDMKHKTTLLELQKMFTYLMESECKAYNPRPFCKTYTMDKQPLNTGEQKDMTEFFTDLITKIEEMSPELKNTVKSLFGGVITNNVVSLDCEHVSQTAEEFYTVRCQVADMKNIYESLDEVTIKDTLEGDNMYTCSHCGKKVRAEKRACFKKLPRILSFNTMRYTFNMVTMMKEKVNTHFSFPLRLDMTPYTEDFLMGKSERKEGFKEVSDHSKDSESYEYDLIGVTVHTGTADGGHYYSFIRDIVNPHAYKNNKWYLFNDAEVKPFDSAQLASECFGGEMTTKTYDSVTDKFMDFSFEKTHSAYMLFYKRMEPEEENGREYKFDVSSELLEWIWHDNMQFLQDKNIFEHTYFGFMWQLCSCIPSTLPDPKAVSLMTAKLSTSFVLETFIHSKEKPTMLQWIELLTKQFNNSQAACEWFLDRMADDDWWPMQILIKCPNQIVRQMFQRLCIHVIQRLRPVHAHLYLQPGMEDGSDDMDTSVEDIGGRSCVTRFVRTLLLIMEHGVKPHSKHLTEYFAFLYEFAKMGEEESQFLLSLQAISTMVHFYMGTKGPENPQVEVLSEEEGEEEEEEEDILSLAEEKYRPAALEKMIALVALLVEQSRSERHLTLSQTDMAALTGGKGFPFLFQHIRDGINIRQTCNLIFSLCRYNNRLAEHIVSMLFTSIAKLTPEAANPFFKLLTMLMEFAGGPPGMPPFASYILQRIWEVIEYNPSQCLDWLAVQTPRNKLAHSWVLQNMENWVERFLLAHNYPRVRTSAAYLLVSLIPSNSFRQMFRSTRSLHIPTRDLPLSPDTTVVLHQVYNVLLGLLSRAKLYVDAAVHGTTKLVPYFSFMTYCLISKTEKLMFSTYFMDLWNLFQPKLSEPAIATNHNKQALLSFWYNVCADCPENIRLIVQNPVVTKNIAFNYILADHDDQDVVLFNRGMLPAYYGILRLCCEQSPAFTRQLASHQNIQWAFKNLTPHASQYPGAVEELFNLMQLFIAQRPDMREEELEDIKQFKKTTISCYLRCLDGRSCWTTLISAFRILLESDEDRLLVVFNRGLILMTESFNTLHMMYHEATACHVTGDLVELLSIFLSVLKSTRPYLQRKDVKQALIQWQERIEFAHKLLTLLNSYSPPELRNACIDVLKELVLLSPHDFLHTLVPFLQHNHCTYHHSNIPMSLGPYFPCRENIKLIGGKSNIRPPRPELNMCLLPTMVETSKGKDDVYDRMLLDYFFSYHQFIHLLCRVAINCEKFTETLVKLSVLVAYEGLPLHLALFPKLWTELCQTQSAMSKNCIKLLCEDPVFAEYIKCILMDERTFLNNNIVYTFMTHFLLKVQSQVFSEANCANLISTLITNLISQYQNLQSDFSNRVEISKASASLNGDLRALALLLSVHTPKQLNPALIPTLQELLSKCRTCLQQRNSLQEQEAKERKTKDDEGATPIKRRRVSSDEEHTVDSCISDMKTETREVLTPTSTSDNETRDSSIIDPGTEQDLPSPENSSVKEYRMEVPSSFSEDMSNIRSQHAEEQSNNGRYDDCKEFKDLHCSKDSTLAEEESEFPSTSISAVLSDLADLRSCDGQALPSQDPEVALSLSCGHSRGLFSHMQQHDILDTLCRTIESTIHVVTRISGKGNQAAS

O=C(CCl)N1CCC(C(=O)N2CCCC2)CC1
inactive: [1] -0.0649 | [2] -0.172 | [3] -0.135 | [4] -0.453 | [5] -0.208
